For 40 molecules, growth results are on record in PubChem BioAssay (NCI).

This is part of a sample that, as a whole, favours compounds with a hit. Of some 83,000 tested, about 20% had one in any assay.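 Cells were grown in 96-well plates and exposed to the test compound at a single concentration for 48 hours; results are reported as percent growth, with values below 10 considered active.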 A number with no mark means an inactive call. Activity calls are given as the source filed them.

For this test, the system named is HL-60(TB) leukemia. The test is described as follows: NCI-60 one-dose screen, 48 h (100 = growth as untreated, 0 = no growth, -100 = all killed). As to conditions: 10 µM unless noted.
In the case of `COc1ccc(CNc2c3ccccc3nc3ccccc23)c(OC)c1`, the growth is 36.9%.

In the case of `CC1CCN(C(=O)CCCl)c2ccccc21` (stereo not given), the growth was 112%.

Take `CCCCCCCCCc1ccc(OC(C)=O)cc1`: the growth was 108%.

As for `C=C(c1ccc(OC)c(/C=C/C(=O)c2cc(OC)c(OC)c(OC)c2)c1)c1cc(OC)c(OC)c(OC)c1`, the growth was 12.8%.

As for `Nc1nccc2c1ccn2-c1cccc(NC(=O)c2ccc(N3CCOCC3)c(C(F)(F)F)c2)c1`, the growth was -3.75% (active).

`CN(C)c1ccc(/C=C/C2=[N+](C)c3ccccc3C2(C)C)cc1`: the growth is -18.4% (active).

`Cc1ccc(/C(=N\N=C(N)N)c2ccccc2)cc1`: the growth is -41.6% (active).

Take `COc1ccc(C2CC(c3ccc(OC)c(OC)c3)=NN2C(=O)c2cc(OC)c(OC)c(OC)c2)cc1` (stereo not given): the growth is 5.49% (active).

As to `Oc1ccccc1-c1nc2ccccn2c1NCCN1CCOCC1`, the growth is 102%.

On to `CC(=O)c1cc(C(=O)c2ccc3c(c2)Sc2ccccc2N3)c2c(C)cccn12`, for which the growth was -4.53% (active).

Take `CCCC#CCN(CC)CC`: the growth is 96.6%.

Consider `CC(=O)/C(=C/c1ccc(Br)cc1)C(=O)c1ccccc1`, for which the growth is 57%.

For the molecule `Oc1nc(NCc2ccccc2)sc1/C=C1\C=Nc2ncccc21`, the growth is 36.4%.

In the case of `CC(C)(C)c1cc(C(C)(C)C)cc(S(=O)(=O)Nc2cc3ccccc3cc2C(=O)NCCN)c1`, the growth is -19.8% (active).

Consider `O=c1[nH][nH]c(=O)c2cc([N+](=O)[O-])ccc12`, for which the growth was 96.2%.

For the molecule `CNC(=O)CCN1CCN(CC/C=C2\c3ccccc3Sc3ccc(Cl)cc32)CC1`, the growth is 50.2%.

Regarding `NC(=O)c1c(NC(=O)c2ccccn2)sc2c1CCC(=O)C2`, the growth is -0.0087% (active).

`COc1ccc(C/C(C)=C(\c2ccc(Cl)cc2)c2ccc(OCCN3CCCCC3)cc2)cc1`: the growth was 91.8%.

In the case of `FCc1ncc(-c2ccc(C(F)(F)F)cc2)c(NC2CCCCCC2)n1`, the growth is -25.6% [100 µM] (active).

With `CC1C(/C=N/Nc2ccccc2)C(C#N)(C#N)C1(C#N)C#N` (stereo not given), the growth is 54.3%.

As to `Cc1ccc(CNc2c3ccccc3nc3cc(NC(=O)CCN4CCCC4)ccc23)cc1`, the growth was -64.3% (active).

Turning to `CCCCCCCC/C=C\CCCCCCCCOc1ccccc1CC(=O)NCC[N+]1(C)CCOCC1`, the growth was 67.2%.

Regarding `C/C(=C(/c1ccc(O)cc1)c1ccc(OCCN2CCCC2)cc1)c1ccccc1`, the growth is 45.1%.

Regarding `COc1ccc(CSc2nc3cc(OC)c(OC)cc3c(=O)n2-c2ccc(OC)cc2OC)cc1`, the growth is 112%.

Take `COc1cc(/C=C/c2cc(/C=C/c3ccc(O)c(OC)c3)[nH]c(=O)n2)ccc1O`: the growth was 61.3%.

Take `Cc1cc(NCc2cc(Nc3ccnc4cc(Cl)ccc34)ccc2F)nc(N2CCCC2)n1`: the growth was -59.5% (active).

`COc1ccc(OC)c(-c2ccc(-c3ccccc3N)c3[nH]c4ccccc4c23)c1`: the growth was 93.4%.

For `COC(=O)c1c2c(c[n+]([O-])c1C)C(=O)C=CC2=O`, the growth is 28.1%.

In the case of `[O-][n+]1ccccc1CCN(O)CCc1cccc[n+]1[O-]`, the growth was 74.2%.

Consider `C#CCNC(=O)[C@H](Cc1ccccc1)NC(=O)[C@]12CC[C@@H](C(=C)C)[C@@H]1[C@H]1CC[C@@H]3[C@@]4(C)CCC(=O)C(C)(C)[C@@H]4CC[C@@]3(C)[C@]1(C)CC2`, for which the growth was 33%.

With `C[C@]12CC[C@@H]3c4ccc(O)cc4CC[C@H]3[C@@H]1CC[C@@H]2NS(=O)(=O)c1cccc(Br)c1`, the growth is 35.2%.

On to `COc1ccc(N=Nc2ccc(O)c(=O)cc2)cc1`, for which the growth was -33.2% (active).

In the case of `O=C(COc1cccc(/C=C2\Cc3ccccc3C2=O)c1)c1ccc(Cl)cc1`, the growth was 94.2%.

For `CN(N)c1nc2sc3c(c2c(=O)[nH]1)CCCC3`, the growth is 102%.

Take `N#CCc1ccc([N+](=O)[O-])cc1`: the growth is 53.1%.

On to `COc1cc(C(=O)/C=C/c2cc(-c3ccc4c(c3)OCO4)n[nH]2)cc(OC)c1OC`, for which the growth is -16.6% (active).

As for `COC(=O)c1c(C)nc(C)c2c1C(=O)C(Br)=C(NCCCCO)C2=O`, the growth is 24.1%.

Regarding `Clc1nc2ccccc2nc1CI`, the growth is 93.8%.

`C[C@]12CC[C@@H]3c4cc(OC(F)F)c(OS(N)(=O)=O)cc4CC[C@H]3[C@@H]1CC[C@@H]2OS(N)(=O)=O`: the growth is 13.1%.

For `Cn1nc(C(F)(F)F)cc1-c1cc(Cl)c(OCc2ccc(Cl)cc2)c(-c2ccc(Cl)c(C(F)(F)F)c2)c1O`, the growth is -24.3% (active).
